Compound activity (PubChem)
Only some compounds are listed: those with a hit (about 12% of all), similar ones and a draw of the others.
Sm TGR inh – S. mansoni TGR enzyme inhibition. Q962Y6. purified TGR, DTNB reduction, TNB absorbance 405 nm. Potency, µM (doses to about 114 µM), without a hit: at the top dose activity change, negative = inhibition, most hits filed as inhibitors. actives 3% (n = 360,000). AID 485364; also: % is scaled to controls: 0 for no effect and ±100 for the full control effect; nearly all actives have a fitted effect of over 60% in size
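TGR 20 nM + NADPH 100 uM (dispensed conc.), cpd preinc 15 min RT; start with NADPH (500 uM addition) then DTNB (15 mM addition). Kinetic TNB absorbance, 405 nm filter. Four-parameter Hill fit across titration.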
Pf growth 48h – inhibits P. falciparum growth in the first generation, 48 h | P. falciparum luciferase growth in erythrocytes, 48 h | Potency, µM (doses to about 28.7 µM), for inactives: at the top dose activity change, negative = inhibition, usual class: inhibitors | actives 5.9% (n = 310,000); also: % is scaled to controls: 0 for no effect and ±100 for the full control effect
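Here the parasites carry a stable luciferase gene and grow inside erythrocytes in Albumax-based RPMI medium with compound for one erythrocytic cycle. Activity is scored as loss of luminescent signal.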
Pf growth 96h – P. falciparum growth inhibition at 96 hours; AID 504834; Potency, µM (series often up to 28.7 µM), inactives show at the highest dose activity change, negative = inhibition, usual class: inhibitors; actives 6.9% (n = 320,000); P. falciparum luciferase reporter growth, 96 h; also: % is scaled to controls: 0 for no effect and ±100 for the full control effect
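Delayed-death screen, second-generation endpoint: infected erythrocytes, 2% hematocrit, 0.05% parasitemia final; 96 hours at 37 C, 5% CO2; luciferase detection reagent; luminescence decrease equals reduced growth.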
SARS PLP yeast – blocks SARS-CoV papain-like protease in a yeast assay. S. cerevisiae expressing SARS-CoV PLpro, growth rescue. AID 485353. actives 0.19% (n = 330,000). Potency, µM (top dose mostly 32.9 µM), inactives show top-dose activity, positive = growth rescue, hits mostly activators; calls by dose curve; also: 0% is about no effect; nearly all actives have a fitted effect of over 55% in size
Active calls of the source: *; i = inactive; ? = inconclusive; nt = not tested or not shown; [ ] = remark or other dose. Unless noted, calls follow the shape of the dose curve; as a rule, active = well fitted curve in the direction sought with a large enough effect; inconclusive = small, poorly fitted or top-dose-only effect, or another doubt; inactive = no such curve, though single readings can be large; an effect the other way counts as inactive or inconclusive. Potency is read from the fitted curve at half-maximal effect.

SMILES | Sm TGR inh | Pf growth 48h | Pf growth 96h | SARS PLP yeast
O=C(c1nc(-c2ccccc2)n(-c2ccccc2)n1)N1CCN(S(=O)(=O)c2ccccc2)CC1 | 2% | 9.3µM* | nt | 0%
C/C(=N\NC(=O)Cc1ccccc1Cl)c1cccnc1 | ? | ? | 1.7µM* | 3%
Cc1sc(NC(=O)c2ccco2)c(C(c2ccc(F)cc2)N2CCN(C)CC2)c1C (stereo not drawn) | ? | ? | ? | 2%
COc1cc(OC)c(C2C(C(=O)O)c3ccccc3C(=O)N2C)cc1OC (stereo not drawn) | 8% | 3% | 15µM* | 3%
CCCN(CC(=O)Nc1ccccc1C)C(=O)c1ccc(COc2ccccc2)cc1 | 18% | ? | 18% | 4%
COc1ccc(/C=C/C(=O)c2c(O)ccc3c(C)cc(=O)oc23)cc1 | -15% | 10µM* | i | 27%
CC1=NN(c2nc3ccccc3[nH]2)C(=O)C1Cc1ccccc1 (stereo not drawn) | 5% | 2.6µM* | 4.1µM* | -6%
CN1CCN(NC(=O)NC2CCCCC2)CC1 | 7% | 18% | -20% | 2%
CCCC[n+]1c(-c2ccc(Cl)cc2Cl)csc1Nc1ccccc1 | -12% | 3.7µM* | 1.7µM* | -71%
O=C1CCCC2=C1C(c1ccncc1)Nc1ccccc1N2 (stereo not drawn) | 4% | nt | 10µM* | -5%
CC(C)CCSc1nc(N)c(C#N)cc1C#N | -25% | 12µM* | -10% | -14%
CCn1ccnc1CN1CCCC(C(=O)c2cc(C)c(OC)c(C)c2)C1 (stereo not drawn) | 0% | 12µM* | ? | 0%
COc1ccccc1N1CCN(S(=O)(=O)c2cc(C(F)(F)F)cc(C(F)(F)F)c2)CC1 | 6% | 6.6µM* | 6.6µM* | 0%
Cc1cc(OCC(=O)Nc2ccc(C(=O)OC3CCCCC3)cc2)ccc1Cl | -2% | nt | nt | nt
COc1ccc(CCNC(=O)CN2C(=O)COc3ccccc32)cc1OC | 7% | nt | nt | nt
COc1ccc2[nH]c(C(=O)N/N=C/c3ccc(O)cc3O)cc2c1 | -9% | 6.6µM* | ? | ?
Cc1cccc(N(CC(=O)NCc2ccc(F)cc2)C(=O)c2ccco2)c1 | -10% | 8% | 25% | 10%
O=C(N/N=C/c1ccc(O)cc1O)c1ccncc1 | -17% | ? | 12µM* | 7%
CCOc1cc(CN2CCOCC2)cc(C(C)=O)c1 | 45µM* | 19% | -4% | 1%
O=C(NCc1ccccc1)c1nccnc1CO | 10% | -21%[0.00184 µM] | 10µM* | 1%
Cc1cc(C(=O)c2ccccc2)c(NC(=O)CCl)s1 | 7.9µM* | ? | -15% | 4%
N#Cc1ccccc1S(=O)(=O)N1CCN(C(=O)C2CCCC2)CC1 | 0% | -21% | 1% | 1%
COC(=O)c1sccc1NC(=S)Nc1cc(C)cc(C)c1 | -12% | 18% | 10µM* | 0%
CCCNC(=O)N1[C@H]2CC[C@@H]1C(C(=O)OC)=C(c1ccc(F)cc1OCc1ccccc1)C2 | -7% | ? | ? | -6%
COc1ccc(Cl)cc1NC(=O)CSc1nnc(C2CC2)n1C | -3% | -1% | 1% | 1%
SMILES | Sm TGR inh | Pf growth 48h | Pf growth 96h | SARS PLP yeast
CC1=CC(C)(C)Nc2ccccc21 | -16% | ? | 26% | 0%
CC1CC2(O)c3no[n+]([O-])c3CCC2N1O (stereo not drawn) | -16% | 13% | 10µM* | 1%
Cc1ccc(C)c(OCC(=O)NC2CCCCCC2)c1 | 1% | 3% | -6% | 5%
O=Cc1coc2c(ccc3ccccc32)c1=O | 28µM* | 28% | 38% | -10%
CN(C)C(=O)/C(=C/c1ccc(-c2cccc([N+](=O)[O-])c2)o1)NC(=O)c1ccccc1 | -1% | ? | ? | 0%
Cc1ccc(OCC(=O)N/N=C/c2ccc([N+](=O)[O-])o2)cc1 | ? | 10µM* | ? | -20%
NC1=NC2(CCCCC2)N(c2cccc(Cl)c2)C(N)=N1 | -12% | nt | ? | 1%
